Here are results for 39 compounds from PubChem BioAssay.

Structures are written as SMILES. Unmarked numbers belong to inactive results. Activity calls are given as the source filed them.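 Rule for the calls, unless noted: active = growth inhibition above 50% at the single 2 µM test dose, taken to imply half-maximal potency below 2 µM; inactive = the rest.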

The nature of the first assay: antimalarial activity against Dd2 strain (AID 2302).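 Note: 0% = DMSO untreated growth and 100% = chloroquine plus artemisinin killed control.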 To be noted: P. falciparum Dd2 in RBCs, LDH growth readout, 72 h; at 2 µM; stronger effect = higher value.
On to `OCC1CCN(Cc2ccc(-c3ccc(-c4nc5ccc(F)cc5[nH]4)cc3)cc2)CC1`, for which the growth inhibition was 95% (active).

Regarding `COc1cc(NC(=O)Nc2ccc([N+](=O)[O-])cc2OC)c(OC)cc1Cl`, the growth inhibition is 6%.

Regarding `COc1cc(C)nc2ccc(NC(=O)Nc3ccc4nc(C)cc(OC)c4c3)cc12`, the growth inhibition is 83% (active).

Consider `CC(C)C[C@H](NC(=O)c1cccc(F)c1)C(=O)N[C@H](/C=N/NC(=O)c1ccccc1)CCc1ccccc1`, for which the growth inhibition was 71% (active).

As to `Nc1ccn([C@@H]2O[C@H](COC(c3ccccc3)(c3ccccc3)c3ccccc3)[C@@H](O)[C@@H]2O)c(=O)n1`, the growth inhibition was 2%.

Take `N#Cc1ccc2c(c1)CCN(CCC1CCC(NC(=O)c3cc4ccc(Cl)cc4[nH]3)CC1)C2` (stereo not drawn): the growth inhibition is -2%.

For the compound `Cc1cccc(-c2nc(Nc3ccncc3)c3ccc([N+](=O)[O-])cc3n2)n1`, the growth inhibition is 13%.

`CC(C)C[C@H](NC(=O)c1ccc(OCCN2CCOCC2)cc1)C(=O)N[C@H](/C=N/NC(=O)OC(C)(C)C)CCc1ccccc1`: the growth inhibition is 87% (active).

In the case of `CC(C)CCNC(=O)C1Cc2c([nH]c3cc(Br)ccc23)C2(CCN(Cc3ccccc3)CC2)N1` (stereo not drawn), the growth inhibition is 45%.

In the case of `O=C(/C=C/c1ccc(Cl)c(Cl)c1)N1CCN(C(=O)Nc2ccc(F)c(Cl)c2)CC1`, the growth inhibition was 87% (active).

On to `COc1ccc(CCN2CC[C@H](Nc3nc(-c4ccc(F)c(F)c4)nc4ccccc34)C2)cc1S(N)(=O)=O`, for which the growth inhibition was 64% (active).

Take `O=[N+]([O-])c1cccc(NC(=S)N2CCCN(Cc3ccc(F)cc3F)CC2)c1`: the growth inhibition is 98% (active).

In the case of `N#Cc1ccc(NC(=NC2CCCc3ccccc32)Nc2ccc(-c3ccccc3)cc2)c(O)c1` (stereo not drawn), the growth inhibition was 98% (active).

With `Fc1cccc(COc2ccc(-n3ccc4c(NCCCn5ccnc5)ncnc43)cc2Cl)n1`, the growth inhibition is 29%.

Turning to `Cc1ccc(Nc2nccc(Nc3ccc4c(C)[nH]nc4c3)n2)cc1F`, the growth inhibition was 1%.

In the case of `CCCC(CC)n1ccc2c3c(N)nc(N)nc3ccc21` (stereo not drawn), the growth inhibition is 97% (active).

Take `COc1ccc2nccc([C@@H](O)CN3CCC(NC(=O)c4ccc(Cl)c([N+](=O)[O-])c4)CC3)c2c1`: the growth inhibition was 43%.

Turning to `COc1ccc2nc(C)cc(Nc3ccc(Oc4ccc5ccccc5c4)c(Cl)c3)c2c1`, the growth inhibition is 99% (active).

For the compound `Cc1cc(F)ccc1Nc1nc(N(C)c2ccccc2)c2cc(OCCCN(C)C)ccc2n1`, the growth inhibition was 49%.

For `O=[N+]([O-])c1cc2c(cc1C=NNc1nc(Nc3ccccc3)nc(Nc3ccccc3)n1)OCO2`, the growth inhibition was 46%.

As for `Cn1c(=O)c2nc(-c3ccc(Cl)cc3)nnc2n(CCCC#N)c1=O`, the growth inhibition is 98% (active).

Consider `CCOC(=O)c1c(-c2ccccc2)[nH]c2c(sc3ccccc32)c1=O`, for which the growth inhibition is 65% (active).

Regarding `CCCC1N=C(N)N=C(N)N1c1cccc(C(F)(F)F)c1` (stereo not drawn), the growth inhibition was 7%.

For the compound `Cc1cccc(CNc2nc(C)cc(N[C@@H](Cc3ccccc3)C(=O)NCCOc3ccccc3)n2)c1`, the growth inhibition is 54% (active).

Regarding `Fc1ccc(Nc2ccnc3cc(-c4ccc(CNCCN5CCOCC5)o4)ccc23)c(Cl)c1`, the growth inhibition is 99% (active).

On to `CCNc1cc(C(=O)N[C@@H](Cc2ccccc2)[C@H](O)CNC2CCC(C(C)(C)C)CC2)cc(N2CCCC2=O)c1` (stereo partly drawn), for which the growth inhibition was 98% (active).

On to `Cc1ccc(-c2nnc(-c3ccc(C(=O)NC4CCN(Cc5ccc(C#N)cc5)CC4)cc3)o2)cc1Br`, for which the growth inhibition is 7%.

On to `O=C(Nc1cc(F)cc(F)c1)N1CCOC(CCN2CCC3(CCc4ccccc43)CC2)(c2ccc(Cl)c(Cl)c2)C1` (stereo not drawn), for which the growth inhibition is 86% (active).

For `CCCC(CNCc1cccc(I)c1)CNc1cc(=O)c2ccccc2[nH]1` (stereo not drawn), the growth inhibition is 96% (active).

Turning to `COc1ccc2nccc([C@@H](O)CN3CC[C@H](NCc4nc5c(cc4F)SCC(=O)N5)[C@H](F)C3)c2c1`, the growth inhibition is 49%.

For `Cc1ccc(F)c(C(=O)Nc2cccc(-c3nn4ccccc4c3-c3ccnc(Nc4cccc(F)c4)n3)c2)c1F`, the growth inhibition was 60% (active).

For `Cc1cc(C(=O)OCC(N)=O)c(C)n1-c1ccc(F)cc1`, the growth inhibition is 96% (active).

For `Cc1cccc2[nH]c(-c3ccc(-c4cccc(CNCCN(C)C)c4)cc3)nc12`, the growth inhibition was 98% (active).

On to `CNC(=O)c1ccccc1Nc1nc(Nc2cccnc2)ncc1C`, for which the growth inhibition is 90% (active).

Consider `CCCOc1ccc(C(F)(F)F)cc1NC(=O)c1nc2nc(C)cc(C)n2n1`, for which the growth inhibition was 88% (active).

For `COc1ccc2ncc(F)c(CCN3C[C@H](CNCc4ccc5oc(=O)ccc5c4)[C@H](O)C3)c2n1`, the growth inhibition is 6%.

For `CC(Oc1ccc(Cl)cc1)C(=O)Nc1cc(C(F)(F)F)ccc1-n1cncn1` (stereo not drawn), the growth inhibition was 98% (active).

Turning to `Cc1ncc(CN2CCC(C(=O)Nc3ccc(-c4nc5ccccc5o4)cc3)CC2)s1`, the growth inhibition was 92% (active).

In the case of `CC(C)(CNC(=O)[C@@H]1CCCN(CCOc2ccc(Cl)cc2)C1)c1nc(-c2ccc(Cl)c(O)c2)c(-c2ccncc2)[nH]1`, the growth inhibition is 57% (active).

Another assay is described as follows: HepG2 cytotoxicity, primary screen, cytotoxicity control for P. falciparum antimalarial project, cell-based, ATP luminescence (AID 2303;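 active = inhibition above 50%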;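 note: 0% = DMSO wells and 100% = digitonin-killed cells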). To be noted: HepG2 viability, 24-48 h, at 10 µM, stronger effect = higher value.
What is called inhibition is the change of the read-out against control, counted positive when it falls. As for `OCC1CCN(Cc2ccc(-c3ccc(-c4nc5ccc(F)cc5[nH]4)cc3)cc2)CC1`, the inhibition was 17%.

For the compound `COc1cc(NC(=O)Nc2ccc([N+](=O)[O-])cc2OC)c(OC)cc1Cl`, the inhibition was 38%.

Consider `COc1cc(C)nc2ccc(NC(=O)Nc3ccc4nc(C)cc(OC)c4c3)cc12`, for which the inhibition is 79% (active).

Consider `CC(C)C[C@H](NC(=O)c1cccc(F)c1)C(=O)N[C@H](/C=N/NC(=O)c1ccccc1)CCc1ccccc1`, for which the inhibition was 0%.

Take `Nc1ccn([C@@H]2O[C@H](COC(c3ccccc3)(c3ccccc3)c3ccccc3)[C@@H](O)[C@@H]2O)c(=O)n1`: the inhibition is 26%.

For the compound `N#Cc1ccc2c(c1)CCN(CCC1CCC(NC(=O)c3cc4ccc(Cl)cc4[nH]3)CC1)C2` (stereo not drawn), the inhibition was 5%.

Take `Cc1cccc(-c2nc(Nc3ccncc3)c3ccc([N+](=O)[O-])cc3n2)n1`: the inhibition was -9%.

For `CC(C)C[C@H](NC(=O)c1ccc(OCCN2CCOCC2)cc1)C(=O)N[C@H](/C=N/NC(=O)OC(C)(C)C)CCc1ccccc1`, the inhibition was 8%.

`CC(C)CCNC(=O)C1Cc2c([nH]c3cc(Br)ccc23)C2(CCN(Cc3ccccc3)CC2)N1` (stereo not drawn): the inhibition is 10%.

With `O=C(/C=C/c1ccc(Cl)c(Cl)c1)N1CCN(C(=O)Nc2ccc(F)c(Cl)c2)CC1`, the inhibition was 19%.

On to `COc1ccc(CCN2CC[C@H](Nc3nc(-c4ccc(F)c(F)c4)nc4ccccc34)C2)cc1S(N)(=O)=O`, for which the inhibition is 18%.

With `O=[N+]([O-])c1cccc(NC(=S)N2CCCN(Cc3ccc(F)cc3F)CC2)c1`, the inhibition is 5%.

Consider `N#Cc1ccc(NC(=NC2CCCc3ccccc32)Nc2ccc(-c3ccccc3)cc2)c(O)c1` (stereo not drawn), for which the inhibition was 0%.

In the case of `Fc1cccc(COc2ccc(-n3ccc4c(NCCCn5ccnc5)ncnc43)cc2Cl)n1`, the inhibition was 14%.

With `Cc1ccc(Nc2nccc(Nc3ccc4c(C)[nH]nc4c3)n2)cc1F`, the inhibition was 6%.

Turning to `CCCC(CC)n1ccc2c3c(N)nc(N)nc3ccc21` (stereo not drawn), the inhibition is 67% (active).

For `COc1ccc2nccc([C@@H](O)CN3CCC(NC(=O)c4ccc(Cl)c([N+](=O)[O-])c4)CC3)c2c1`, the inhibition was 14%.

`COc1ccc2nc(C)cc(Nc3ccc(Oc4ccc5ccccc5c4)c(Cl)c3)c2c1`: the inhibition is 40%.

Take `Cc1cc(F)ccc1Nc1nc(N(C)c2ccccc2)c2cc(OCCCN(C)C)ccc2n1`: the inhibition was 31%.

In the case of `O=[N+]([O-])c1cc2c(cc1C=NNc1nc(Nc3ccccc3)nc(Nc3ccccc3)n1)OCO2`, the inhibition is -8%.

As to `Cn1c(=O)c2nc(-c3ccc(Cl)cc3)nnc2n(CCCC#N)c1=O`, the inhibition is 6%.

Turning to `CCOC(=O)c1c(-c2ccccc2)[nH]c2c(sc3ccccc32)c1=O`, the inhibition was 2%.

Consider `CCCC1N=C(N)N=C(N)N1c1cccc(C(F)(F)F)c1` (stereo not drawn), for which the inhibition is 22%.

In the case of `Cc1cccc(CNc2nc(C)cc(N[C@@H](Cc3ccccc3)C(=O)NCCOc3ccccc3)n2)c1`, the inhibition is 28%.

Consider `Fc1ccc(Nc2ccnc3cc(-c4ccc(CNCCN5CCOCC5)o4)ccc23)c(Cl)c1`, for which the inhibition was 34%.

Regarding `CCNc1cc(C(=O)N[C@@H](Cc2ccccc2)[C@H](O)CNC2CCC(C(C)(C)C)CC2)cc(N2CCCC2=O)c1` (stereo partly drawn), the inhibition is 38%.

`Cc1ccc(-c2nnc(-c3ccc(C(=O)NC4CCN(Cc5ccc(C#N)cc5)CC4)cc3)o2)cc1Br`: the inhibition is 41%.

On to `O=C(Nc1cc(F)cc(F)c1)N1CCOC(CCN2CCC3(CCc4ccccc43)CC2)(c2ccc(Cl)c(Cl)c2)C1` (stereo not drawn), for which the inhibition was 32%.

For the compound `CCCC(CNCc1cccc(I)c1)CNc1cc(=O)c2ccccc2[nH]1` (stereo not drawn), the inhibition was -3%.

For `COc1ccc2nccc([C@@H](O)CN3CC[C@H](NCc4nc5c(cc4F)SCC(=O)N5)[C@H](F)C3)c2c1`, the inhibition is 9%.

Regarding `Cc1ccc(F)c(C(=O)Nc2cccc(-c3nn4ccccc4c3-c3ccnc(Nc4cccc(F)c4)n3)c2)c1F`, the inhibition is 35%.

For `Cc1cc(C(=O)OCC(N)=O)c(C)n1-c1ccc(F)cc1`, the inhibition is -12%.

In the case of `Cc1cccc2[nH]c(-c3ccc(-c4cccc(CNCCN(C)C)c4)cc3)nc12`, the inhibition is 6%.

On to `CNC(=O)c1ccccc1Nc1nc(Nc2cccnc2)ncc1C`, for which the inhibition was 17%.

With `CCCOc1ccc(C(F)(F)F)cc1NC(=O)c1nc2nc(C)cc(C)n2n1`, the inhibition was 7%.

For `COc1ccc2ncc(F)c(CCN3C[C@H](CNCc4ccc5oc(=O)ccc5c4)[C@H](O)C3)c2n1`, the inhibition is 18%.

As to `CC(Oc1ccc(Cl)cc1)C(=O)Nc1cc(C(F)(F)F)ccc1-n1cncn1` (stereo not drawn), the inhibition was -2%.

Take `Cc1ncc(CN2CCC(C(=O)Nc3ccc(-c4nc5ccccc5o4)cc3)CC2)s1`: the inhibition was -14%.

For `CC(C)(CNC(=O)[C@@H]1CCCN(CCOc2ccc(Cl)cc2)C1)c1nc(-c2ccc(Cl)c(O)c2)c(-c2ccncc2)[nH]1`, the inhibition is 58% (active).
